# Compound activity deposited in PubChem BioAssay by The Scripps Research Institute Molecular Screening Center.
# ssDAF-12 act: S. stercoralis DAF-12 nuclear receptor activators, primary screen, cell-based, luminescence, HEK293, GRIP1 co-expression, lit1-tk-luc | activation, % at 6.8 µM | AID 652126, 2013 | 1% of 370,000 active | HEK293 ssDAF-12/GRIP1 lit1-tk-luc reporter; % of 3 µM dafachronic acid response | Nuclear hormone receptor DAF-12 (Strongyloides stercoralis);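 active means activation above the mean over all tested compounds plus 3 SD, cut at about 0.9% in these data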;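 further: 0% = DMSO-only wells and 100% = 3 µM delta7-dafachronic acid wells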
# hgDAF-12 ag: H. glycines DAF-12 receptor agonists, primary screen, cell-based, luminescence, HEK293, GAL4 fusion, UAS-luciferase | Nuclear hormone receptor DAF-12 (Heterodera glycines), GAL4 fusion | HEK293 GAL4-hgDAF12 UAS-luciferase reporter, agonist luminescence; normalized to butyrate control | activation, % at 6.8 µM | 1.8% of 370,000 active | AID 687014, 2013;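 active means activation above a cutoff set at the mean of all screened compounds plus 3 SD, cut at about 10% in these data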;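 further: 0% = DMSO wells and 100% = sodium butyrate wells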
# hcDAF-12 act: H. contortus DAF-12 nuclear receptor activators, primary screen, cell-based, luminescence, HEK293, lit1-tk-luc reporter; AID 652067, 2013; HEK293 hcDAF-12 lit1-tk-luc reporter; 0% DMSO, 100% Δ7-dafachronic acid; 1.4% of 370,000 active; activation, % at 6.8 µM;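 active means activation above the mean of all tested compounds plus 3 SD, cut at about 5.5% in these data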;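 further: 100% = response to 3 µM Δ7-dafachronic acid high control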
# SMARCA2 activ: SMARCA2 (BRM) function activators, primary screen, cell-based, luminescence, high throughput | MG213 cells, MMTV-luciferase reporter, dexamethasone, overnight | activation, % at 9.1 µM | 1% of 370,000 active | AID 652017, 2013; in the data active means activation above about 7.8%;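 further: 0% = vehicle wells and 100% = reference activator wells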
# DAX1 StAR inh: DAX1 (NR0B1) inhibitors on StAR promoter, primary screen, cell-based, luminescence, SF-1 (NR5A1), full-length DAX-1; HEK293T StAR-luciferase reporter, SF-1/DAX-1 repression relief; inhibition, % at 6.8 µM; 1.1% of 370,000 active; AID 652010, 2013;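 active means inhibition above the mean over all tested compounds plus 3 SD, cut at about 3.6% in these data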;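 further: 0% = DAX-1 cells with DMSO and 100% = cells lacking DAX-1 with DMSO; higher inhibition means more luminescence from relief of DAX-1 repression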
# LXR ag: LXR agonists, Gal4 luciferase reporter, confirmation, counter-screen for hcDAF-12 agonist project, cell-based, luminescence, HEK293, H. contortus campaign; HEK293 Gal4-LXR tk-luc reporter, 24 h; normalized: DMSO 0%, positive control 100%; 3,400 tested, under 10 active; AID 743027, 2013; activation, % at 6.8 µM; shares compounds with hcDAF-12 act;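 active means mean percent activation of the reporter above a cutoff set as the average over tested compounds plus their standard deviation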
# Target sequence (P55055 whole entry, looked up, the tested form may be a part): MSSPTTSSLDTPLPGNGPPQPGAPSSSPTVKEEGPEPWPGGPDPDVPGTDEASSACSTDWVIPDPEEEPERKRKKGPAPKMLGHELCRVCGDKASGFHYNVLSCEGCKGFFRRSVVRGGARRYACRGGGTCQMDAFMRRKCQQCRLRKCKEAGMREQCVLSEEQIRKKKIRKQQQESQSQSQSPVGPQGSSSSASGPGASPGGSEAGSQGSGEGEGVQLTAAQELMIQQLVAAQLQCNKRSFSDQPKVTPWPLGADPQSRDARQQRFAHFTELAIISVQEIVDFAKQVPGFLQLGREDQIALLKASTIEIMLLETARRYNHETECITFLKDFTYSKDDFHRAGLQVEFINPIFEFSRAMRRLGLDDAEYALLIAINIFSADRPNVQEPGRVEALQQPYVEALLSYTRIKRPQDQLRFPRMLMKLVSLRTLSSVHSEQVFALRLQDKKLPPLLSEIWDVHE
# hcDAF12 ag: H. contortus DAF-12 receptor agonists, confirmation, cell-based, luminescence, HEK293, lit1-tk-luc, triplicate; activation, % at 6.8 µM; HEK293 hcDAF-12 lit1-tk-luc reporter; % of Δ7-dafachronic acid response; AID 743032, 2013; shares compounds with hcDAF-12 act; 61% of 3,400 active;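 active means mean activation across triplicate tests above the threshold derived from the earlier primary screen, cut at about 5.5% in these data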;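 further: 0% = DMSO only wells and 100% = 3 µM Δ7-dafachronic acid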
# Starred values were filed as active, the others as inactive; x = not tested or not shown. Shown are actives, neighbours in structure and some others; about 4.2% of the full set was active somewhere.
SMILES,ssDAF-12 act,hgDAF-12 ag,hcDAF-12 act,SMARCA2 activ,DAX1 StAR inh,LXR ag,hcDAF12 ag
CCN1CCN(C(=O)c2cc3c(-c4ccc(Cl)cc4)nn(C)c3s2)CC1,1.2*,3.7,7.6*,-1.0,0.8,-0.2,6.6*
Cc1ccccc1-c1nnc(CS(=O)(=O)c2ccccc2)o1,1.5*,11.8*,6.8*,3.7,3.0,1.0,7.0*
CCCCCCCCN1C(=O)[C@H](CC(=O)NCc2cccc(C(F)(F)F)c2)C[C@@]2(C(=O)OC)CC(C)(C)CC=C12,-0.7,2.1,-0.4,3.2,1.9,x,x
COc1cc(C#Cc2c(C=O)n(C)c3ccccc23)cc(OC)c1,-0.4,1.4,6.9*,1.2,0.4,-0.2,3.1
N/C(Cc1ccccc1Sc1ccccc1)=N\O,-1.5,2.5,-2.0,-2.0,-0.4,x,x
CCCCCCCCNS(=O)(=O)CC1NCc2cc(OC)ccc21 (stereo unspecified),-0.6,1.1,-0.9,1.0,0.1,x,x
O=C(NCC1OCCc2ccccc21)c1ccc(NC(=O)c2ccccc2Cl)cc1 (stereo unspecified),-2.1,-2.1,-4.2,-4.8,-1.4,x,x
Cn1nc(-c2ccc(Cl)cc2)c2cc(C(=O)NCCN3CCOCC3)sc21,0.1,5.0,7.3*,0.5,0.6,0.1,5.1
O=C(CN1CCc2ccccc2C1)c1cccs1,0.5,1.1,6.9*,3.9,0.6,0.0,3.6
COc1ccc(/C=C\c2nc(=O)c3ccccc3o2)cc1,0.5,19.4*,7.2*,4.8,4.2*,1.4,10.8*
COc1cc(CNc2ncnc3c2ncn3[C@H]2CN(CCc3ccccc3)C[C@@H](CO)O2)cc(OC)c1OC,-1.3,-4.5,-1.4,2.8,-1.6,x,x
C[C@H](CO)N1C[C@H](C)[C@@H](CN(C)C(=O)Nc2ccc(-c3cccs3)cc2)OCc2cn(nn2)CCCC1=O,-1.0,0.8,0.4,5.8,-0.8,x,x
COc1cccc(CN2CC(C(=O)N3CCCCCCC3)CCC2=O)c1 (stereo unspecified),-1.6,3.0,5.5,-0.5,-0.4,x,x
CC(Cc1cccs1)NC(=O)c1cccs1 (stereo unspecified),-1.6,4.6,4.4,4.5,1.8,x,x
c1ccc(-c2noc(-c3cccc4ccccc34)n2)cc1,2.9*,12.4*,16.6*,6.2,3.7*,1.1,16.4*
COc1ccc(C[N+]2=C(N)N[C@@]3(C=C(C)Cn4c(=O)n(-c5ccccc5)c(=O)n43)C2)c(OC)c1,-1.1,-2.1,-1.2,1.6,1.1,x,x
Cc1ccc(C)c(NC(=O)[C@@H]2CCCN2S(=O)(=O)c2cccc3cccnc23)c1,-1.5,-3.8,-3.2,x,x,x,x
Nc1nc2c(ncn2[C@@H]2O[C@H](C(=O)NCC(F)(F)F)[C@@H](O)[C@H]2O)c(=O)[nH]1,-1.4,-2.7,1.7,-1.6,0.4,x,x
O=[N+]([O-])c1cccc(CSc2nc3ccccc3[nH]2)c1,-1.6,5.8,0.4,3.6,0.0,x,x
O=C(CCn1nnc2ccccc21)N1CCN(c2ccccc2F)CC1,0.0,11.1*,8.8*,-0.5,1.9,0.4,5.1
CN1CCN(c2ccc(C(=O)c3ccc(F)cc3)cc2)CC1,-0.5,12.4*,8.9*,5.9,1.9,0.7,4.7
CC(C)=CC(=O)Nc1ccccc1C(N)=O,-1.4,1.9,-0.8,5.0,0.3,x,x
CN(C)c1ccc(N=Nc2ccccc2Br)cc1,1.6*,12.0*,20.1*,6.0,3.0,1.7,18.9*
CCc1ccc(-c2cn(C3CCCCC3)c(=S)[nH]2)cc1,-0.1,7.4,10.6*,-2.3,0.8,0.1,1.3
CC(C)(C)OC(=O)N/N=C/c1c[nH]c2ccccc12,1.4*,11.9*,11.0*,3.4,0.8,0.2,6.6*
SMILES,ssDAF-12 act,hgDAF-12 ag,hcDAF-12 act,SMARCA2 activ,DAX1 StAR inh,LXR ag,hcDAF12 ag
Cc1ccc(C=Nc2cc([N+](=O)[O-])ccc2C)s1,0.1,3.6,6.9*,-3.4,-0.2,-0.3,1.4
C=C(C)CNC(=O)CCc1nnc(C2(c3ccc(Cl)cc3)CCC2)o1,0.6,7.7,-0.6,3.6,0.7,x,x
Nn1c(SCC(=O)Nc2ccccc2-c2ccccc2)nnc1-c1cc(-c2ccc(F)cc2)n[nH]1,-1.2,1.6,0.0,-3.4,-0.3,x,x
O=C(N/N=C/c1c[nH]c2ccccc12)c1ccc(Br)cc1,1.1*,2.9,7.3*,1.0,0.2,0.2,5.0
O=C(O)COc1ccccc1/C=N/NC(=O)c1cc2ccccc2cc1O,2.7*,10.1,11.1*,1.2,1.7,-0.1,5.1
Cc1cnc(NC(=O)CSc2nnc(-c3ccccc3)o2)s1,0.0,6.7,8.4*,2.8,3.3,0.7,4.5
NC(CCc1ccccc1)c1csc(NC(=O)Nc2ccccc2Oc2ccccc2)n1 (stereo unspecified),-1.2,3.5,-0.9,-4.8,-0.2,x,x
O=C(c1ccccc1)c1cc2ccccc2oc1=O,0.2,2.6,6.9*,0.8,0.8,0.1,4.7
CCCCN(CC)CCNC(=O)c1cc2c(-c3ccc(Cl)cc3)nn(C)c2s1,1.3*,6.1,10.3*,3.5,2.3,-0.2,10.8*
Cc1ccc(/C=C/C(=O)NC(=S)N2CCN(C)CC2)cc1,-0.8,-0.9,-2.1,0.0,0.2,x,x
O=C(O)c1cc(-c2ccc(-c3ccc(F)cc3)o2)nc2ccccc12,0.5,11.1*,12.7*,5.0,2.2,0.7,6.8*
O=C(N/N=C\c1c[nH]c2ccccc12)c1ccc(O)cc1,1.4*,9.1,9.7*,-0.5,0.2,-0.2,5.1
